In the library only some 1.1% were active in any assay of this set; here they are far more common.
OPRM1-OPRD1 inv = inverse agonists of human mu-delta opioid receptor heterodimerization | P35372+P41143 | cell-based MOR-DOR heterodimer luminescence, inverse agonism | inhibition, % at 9.3 µM | actives 0.21% (n = 340,000); in the data active = inhibition above about 22%, passing the limit was not always enough
Target sequence (P35372 whole entry, looked up): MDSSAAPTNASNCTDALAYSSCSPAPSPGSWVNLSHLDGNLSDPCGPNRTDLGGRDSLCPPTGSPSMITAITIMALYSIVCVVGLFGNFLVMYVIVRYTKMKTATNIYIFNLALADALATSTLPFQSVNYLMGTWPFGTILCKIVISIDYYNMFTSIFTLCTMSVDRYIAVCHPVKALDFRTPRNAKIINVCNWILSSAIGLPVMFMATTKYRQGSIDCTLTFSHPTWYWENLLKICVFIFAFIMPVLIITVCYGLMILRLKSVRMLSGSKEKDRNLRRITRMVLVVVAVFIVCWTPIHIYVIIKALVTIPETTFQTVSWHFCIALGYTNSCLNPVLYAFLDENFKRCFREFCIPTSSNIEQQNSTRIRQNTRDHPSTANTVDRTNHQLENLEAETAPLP
Target sequence (P41143 whole entry, looked up): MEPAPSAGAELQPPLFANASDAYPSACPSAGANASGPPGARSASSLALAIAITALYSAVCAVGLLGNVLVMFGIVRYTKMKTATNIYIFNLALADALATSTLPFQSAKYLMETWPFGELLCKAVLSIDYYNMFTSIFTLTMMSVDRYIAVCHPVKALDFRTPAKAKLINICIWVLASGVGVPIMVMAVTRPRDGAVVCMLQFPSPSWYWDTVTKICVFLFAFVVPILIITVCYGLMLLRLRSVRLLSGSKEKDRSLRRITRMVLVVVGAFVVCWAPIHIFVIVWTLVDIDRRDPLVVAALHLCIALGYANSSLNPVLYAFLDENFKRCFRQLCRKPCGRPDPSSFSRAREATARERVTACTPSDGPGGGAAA
HTR5A ag ctr = activates human HTR5A in OPRM1-OPRD1 agonist counter-screen. P47898. HTR5A agonist assay, luminescence, cell-based. activation, % at 9.3 µM. actives 0.61% (n = 340,000); in the data active = activation mostly above about 9.5%, no sharp cut-off; inactive = mostly below about 7.6%
MOR-DOR ag-1 = OPRM1-OPRD1 heterodimerization agonism; cells, luminescence; activation, % at 9.3 µM; actives 0.3% (n = 340,000); AID 504326
HTR5A inv ag = HTR5A inverse agonism, opioid heterodimer counter-screen | actives 0.083% (n = 340,000) | HTR5A cell line, luminescence | inhibition, % at 9.3 µM; in the data active = inhibition mostly above about 23%, no sharp cut-off; inactive = mostly below about 18%
MOR-DOR ag-2 = counter-screen for HTR5A agonists: OPRM1-OPRD1 heterodimerization agonism | shares compounds with HTR5A ag ctr | U2OS counter-screen cells, complementation luminescence, 3 h | activation, % at 9.3 µM | actives 13% (n = 800)
HTR5A ag confirm = confirmation of human HTR5A agonists | actives 17% (n = 800) | shares compounds with HTR5A ag ctr | activation, % at 9.3 µM | HTR5A agonist cell assay, luminescence; in the data active = activation above about 17%
Large screens that a line does not name were inactive (follow-up assays come after a bar, where shown). Cut-off read from the data, not from the text of the source, unless noted: active = activation above about 18%; inactive = the rest.

CCn1c(N2CCN(C(=S)NC)CC2)nc2ccccc21	HTR5A ag ctr 23.6 | MOR-DOR ag-2 inactive | HTR5A ag confirm inactive
CC1CC1C(=O)OCC(=O)NCc1ccccc1 (stereo not given)	none
CCCCN(C)C(=O)c1cc2cc3ccc(OC)cc3nc2s1	HTR5A ag ctr 20.9 | MOR-DOR ag-2 inactive | HTR5A ag confirm inactive
Cc1cc(C(C)(C)C)ccc1OCCCCN1CCCC1	none
CC(C)N=C(NC#N)SCC(=O)NC(C)(C)C	none
COc1ccc(C)cc1NC(=O)COC(=O)c1ccc2c(c1)OCCO2	HTR5A ag ctr 19.2 | MOR-DOR ag-2 inactive | HTR5A ag confirm inactive
C=CCn1c(N)c(C(=O)Nc2cccc(C)c2)c2nc3ccccc3nc21	none
CC(C)(C)NC(=O)NC(=O)COC(=O)CNC(=O)c1cccc(F)c1	HTR5A ag ctr 14.7 | MOR-DOR ag-2 56.1 | HTR5A ag confirm 25.6
CC(C)c1ccc(C2(C)NC(=O)N(C(C)C(=O)Nc3ccc(N4CCOCC4)cc3)C2=O)cc1 (stereo not given)	none
O=C(Nc1sc2c(c1C(=O)NCCO)CCCC2)c1ccco1	none
Cc1nc(SCC(=O)N2CCCC2=O)nc(C)c1C	none
O=C(COC(=O)c1cccnc1)c1ccc(Cl)cc1	none
O=S(=O)(c1ccc(S(=O)(=O)N2CCCN(Cc3ccccc3)C2)cc1)N1CCCCCC1	HTR5A ag ctr 15.0 | MOR-DOR ag-2 inactive | HTR5A ag confirm inactive
COc1ccc(CNC(=O)c2ccncc2)cc1	none
O=C(CSc1ccc(-c2ccc(F)cc2)nn1)NCc1ccco1	HTR5A ag ctr 19.2 | MOR-DOR ag-2 inactive | HTR5A ag confirm inactive
COc1cc(OC)c(OC)cc1CNC(=O)c1ccc(COc2ccccc2)cc1	none
CCN(CC(=O)Nc1ccc(NC(C)=O)cc1)C(=O)c1ccc(C(=O)c2ccccc2)cc1	HTR5A ag ctr 21.6 | MOR-DOR ag-2 inactive | HTR5A ag confirm 30.5
Cc1ccc(C2=NN(C(=O)CCl)C(c3cccs3)C2)o1 (stereo not given)	HTR5A ag ctr 16.4 | MOR-DOR ag-2 21.1 | HTR5A ag confirm 16.8
COc1cccc(Nc2nc(CC(C)=O)ns2)c1	HTR5A ag ctr 19.1 | MOR-DOR ag-2 inactive | HTR5A ag confirm inactive
CN(C)c1cccc(C(=O)NCC2CCCO2)c1 (stereo not given)	HTR5A ag ctr 20.5 | MOR-DOR ag-2 inactive | HTR5A ag confirm inactive
CN1CCc2c(sc(NC(=O)Cc3ccccc3)c2C(N)=O)C1	none
Cc1ccc(C(=O)OCC(=O)N2CCC(c3ccccc3)=N2)cc1	none
CCN1CCc2c(sc(NC(=O)C3COc4ccccc4O3)c2C(N)=O)C1 (stereo not given)	HTR5A ag ctr 14.8 | MOR-DOR ag-2 inactive | HTR5A ag confirm inactive
CC(C)c1ccc(-c2nnn(Cc3nc4ccccc4s3)n2)cc1	HTR5A ag ctr 21.0 | MOR-DOR ag-2 inactive | HTR5A ag confirm inactive
Cc1cccc(C(=O)OCC(=O)N(C)C(c2ccccc2)c2ccccc2)c1[N+](=O)[O-]	none
O=C(c1ccco1)N1CCN(C(=O)c2cc(-c3ccncc3)nc3ccc(Br)cc23)CC1	none
O=C(CN1C(=O)NC2(CCCC2)C1=O)c1ccc(Cl)s1	none
O=C(NCCn1cccn1)C1CCC(=O)N(CC2CCCCC2)C1 (stereo not given)	HTR5A ag ctr 25.4 | MOR-DOR ag-2 inactive | HTR5A ag confirm inactive
O=[N+]([O-])c1ccc(S(=O)(=O)NN=C2CCCCC2)cc1	HTR5A ag ctr 15.3 | MOR-DOR ag-2 inactive | HTR5A ag confirm inactive
Cc1ccc2cccc(OCC(=O)N(C)CC(=O)Nc3ccc(F)cc3)c2n1	HTR5A ag ctr 16.3 | MOR-DOR ag-2 inactive | HTR5A ag confirm inactive
COc1ccc(NC(=O)c2ccc(Br)c(S(=O)(=O)N3CCOCC3)c2)cc1	none
Cc1oc(-c2ccc(Cl)cc2)nc1CN1CCC(C(=O)N2CCc3ccccc3C2)CC1	none
COc1ccc(OC)c(-c2csc(NC(=O)Cn3[nH]c(=O)c4ccccc4c3=O)n2)c1	HTR5A ag ctr 31.1 | MOR-DOR ag-2 inactive | HTR5A ag confirm inactive

Screening results from PubChem.
